# Test results: the supplement of paper PMC10646978
# ± gives the standard deviation.
# Key:
# Conditions in all cases: modulator concentration 10 µM
# [1] = system: RAW-Dual (murine macrophage reporter line); test: NF-kB reporter (SEAP) activity fold change vs agonist alone; higher = enhanced NF-kB activity
# How it was run: (§1)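 In 384-well plates holding 50 000 RAW-Dual murine macrophage reporter cells per well, compound at 10 μM final was pre-incubated for 1 hour at 37 °C, after which a PRR agonist was added overnight. Supernatant SEAP read with QUANTI-Blue at 620 nm absorbance reported NF-κB, and Lucia luciferase read with QUANTI-Luc luminescence reported IRF. Fold change values come from dividing each reporter signal by the mean of agonist-only control wells on the same plate, averaged over replicate plates with propagated errors.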
# [2] = system: RAW-Dual (murine macrophage reporter line); test: IRF reporter (Lucia luciferase) activity fold change vs agonist alone; higher = enhanced IRF activity
# How it was run: as §1
# [3] = system: RAW-Dual (murine macrophage reporter line); test: viability score (confluency relative to resting cells, overnight) (fraction); higher = more viable, active = viable (0.7 or more)
# How it was run: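 Overnight exposure to 10 μM final compound was carried out on RAW-Dual macrophages in 384-well plates. IncuCyte software generated two confluency masks over all wells imaged with IncuCyte. The viability score gives confluency in relation to resting cells. A compound met the cutoff if each mask exceeded 70% of resting cells.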
# [4] = agonist: CpG ODN 1826 0.5 ug/mL
Structure (SMILES),"NF-kB reporter [1, 4]",NF-kB reporter ([1]; agonist: LPS 0.1 ug/mL),NF-kB reporter ([1]; agonist: MPLA […]),IRF reporter ([2]; agonist: 3'3'-cGAMP 10 ug/mL),IRF reporter ([2]; agonist: LPS 0.1 ug/mL),IRF reporter ([2]; agonist: MPLA […]),viability score [3]
COc1ccccc1NS(=O)(=O)c1cc2c3c(c1)CC(=O)N3CCC2,0.967 ± 0.088,1.03 ± 0.096,1.07 ± 0.071,0.992 ± 0.035,1.09 ± 0.15,0.871 ± 0.11,1.01 (active)
Cl.O=C1c2cccc3c2[C@H](CCC3)CN1[C@@H]1CN2CCC1CC2,1.03 ± 0.17,0.655 ± 0.053,0.823 ± 0.11,0.582 ± 0.022,0.918 ± 0.17,0.987 ± 0.12,0.974 (active)
NC1CONC1=O (stereo unspecified),1.25 ± 0.3,1.09 ± 0.11,1 ± 0.082,0.937 ± 0.033,1.2 ± 0.17,1.11 ± 0.12,0.991 (active)
COc1cc(C=C2NC(=O)NC2=O)cc(I)c1OCc1ccccc1,0.986 ± 0.082,1.09 ± 0.066,0.93 ± 0.098,1.05 ± 0.025,1.37 ± 0.15,1.12 ± 0.23,1.01 (active)
CN(C)CC/C=C1/c2ccccc2Sc2ccc(Cl)cc21,0.942 ± 0.058,1.02 ± 0.085,1.08 ± 0.078,0.925 ± 0.043,1.08 ± 0.19,1.23 ± 0.38,1.02 (active)
CS(=O)(=O)N1CCN(Cc2cc3nc(-c4cccc5[nH]ncc45)nc(N4CCOCC4)c3s2)CC1,0.179 ± 0.029,2.63 ± 0.34,2.94 ± 0.17,0.151 ± 0.0092,1.4 ± 0.24,1.33 ± 0.17,0.888 (active)
COc1cc(C=Nc2ccc(-c3ccc(N=Cc4cc(OC)c(OC)cc4[N+](=O)[O-])cc3)cc2)c([N+](=O)[O-])cc1OC,0.742 ± 0.19,1.02 ± 0.065,1.02 ± 0.1,0.769 ± 0.1,1.03 ± 0.084,1.01 ± 0.41,1.01 (active)
O=c1oc2c(O)c(O)cc3c(=O)oc4c(O)c(O)cc1c4c23,1.05 ± 0.32,0.944 ± 0.051,0.963 ± 0.1,0.85 ± 0.055,1.11 ± 0.12,1.1 ± 0.22,0.997 (active)
Nc1ccn(C2OC(CO)C(O)C2O)c(=O)n1 (stereo unspecified),1 ± 0.082,0.875 ± 0.092,1.49 ± 0.44,0.96 ± 0.052,1.25 ± 0.2,1.26 ± 0.27,1.03 (active)
CC(=O)NNC(=O)c1ccncc1,1.13 ± 0.089,1.13 ± 0.074,1.03 ± 0.043,1 ± 0.15,1.07 ± 0.14,1.07 ± 0.26,0.996 (active)
Cc1ccccc1C(=O)Nc1ccc(C(=O)N2CCCC(O)c3cc(Cl)ccc32)c(C)c1 (stereo unspecified),1.02 ± 0.2,1.09 ± 0.15,0.92 ± 0.056,0.601 ± 0.019,1.04 ± 0.29,1.07 ± 0.13,0.998 (active)
CN(C)CCC=C1c2ccccc2COc2ccccc21.Cl,0.758 ± 0.18,1.01 ± 0.054,1.06 ± 0.067,0.576 ± 0.031,1.22 ± 0.21,1.17 ± 0.2,0.978 (active)
CC(C)COc1ccc(CNC(=O)N(Cc2ccc(F)cc2)C2CCN(C)CC2)cc1.CC(C)COc1ccc(CNC(=O)N(Cc2ccc(F)cc2)C2CCN(C)CC2)cc1.O=C(O)[C@H](O)[C@@H](O)C(=O)O,0.136 ± 0.016,0.384 ± 0.16,0.129 ± 0.012,0.0542 ± 0.025,0.528 ± 0.31,0.03 ± 0.0028,0.0597 (inactive)
CN(C)CCCN1c2ccccc2Sc2ccc(Cl)cc21.Cl,0.377 ± 0.029,0.997 ± 0.096,1.87 ± 0.041,1.07 ± 0.073,1.13 ± 0.1,1.37 ± 0.17,0.306 (inactive)
COc1ccc(CC(=O)N2CCC(N3CCC(OC)CC3)CC2)cc1OC,0.965 ± 0.063,1.09 ± 0.087,0.893 ± 0.041,0.949 ± 0.05,1.02 ± 0.11,1.08 ± 0.35,0.974 (active)
CCC1=C(C)CN(C(=O)NCCc2ccc(S(=O)(=O)NC(=O)N[C@H]3CC[C@H](C)CC3)cc2)C1=O,1.08 ± 0.085,1.08 ± 0.062,1.03 ± 0.066,1.22 ± 0.23,0.95 ± 0.067,0.915 ± 0.14,0.996 (active)
CC1=CC(C)C2(COC(c3cccnc3)OC2)C(C)C1 (stereo unspecified),0.876 ± 0.067,0.788 ± 0.12,0.695 ± 0.065,0.967 ± 0.033,1.15 ± 0.18,1.1 ± 0.19,0.388 (inactive)
CN(C)CC(c1ccc(O)cc1)C1(O)CCCCC1 (stereo unspecified),0.971 ± 0.16,1.07 ± 0.26,0.893 ± 0.054,0.897 ± 0.045,1.44 ± 0.32,1.17 ± 0.092,0.992 (active)
COC(=O)C1=CN(CC2CCCO2)C=C(C(=O)OC)C1c1cccc(F)c1 (stereo unspecified),0.948 ± 0.21,0.907 ± 0.084,1.05 ± 0.098,0.868 ± 0.026,1.21 ± 0.19,1.18 ± 0.16,0.954 (active)
CCOC(=O)C1C(=O)C=C(C)C(C(=O)OCC)C1c1ccc(Br)cc1 (stereo unspecified),1.05 ± 0.083,1.01 ± 0.093,1.06 ± 0.07,1.17 ± 0.047,1.3 ± 0.17,1.25 ± 0.19,1 (active)
COc1ccc(CCNc2cc(C)nc3cc(-c4ccc(OC)c(OC)c4)nn23)cc1OC,1.18 ± 0.067,1.13 ± 0.086,1.27 ± 0.035,0.733 ± 0.026,0.978 ± 0.073,1.13 ± 0.11,1 (active)
Cc1cn([C@H]2C=C[C@@H](CO)O2)c(=O)[nH]c1=O [Prestw-1279],1.13 ± 0.11,1.05 ± 0.13,0.957 ± 0.077,0.969 ± 0.074,0.94 ± 0.092,0.877 ± 0.13,0.998 (active)
CN1CCN(C2=C(Cl)C(=O)N(c3ccc(Cl)c(Cl)c3)C2=O)CC1,0.902 ± 0.11,1.01 ± 0.091,0.759 ± 0.045,0.524 ± 0.016,1.54 ± 0.28,1.24 ± 0.21,1.01 (active)
